The list is a sample of the results.
aSyn UTR act: Activators via SNCA 5'UTR binding, MLPCN; alpha-synuclein 5'UTR reporter, activators screen; hit rate 7.1% among 300,000; AID 1814; activity score, % (tested at 7.5 µM), hits read low; in the data active = activity score below about -60%
Active calls of the source: *.

SMILES	aSyn UTR act
Oc1c(Br)cc(C=Nc2ccc3nc(-c4ccccc4)[nH]c3c2)c(O)c1Br	-124*
CCOc1ccc(-n2c(SCc3ccc([N+](=O)[O-])cc3)nnc2-c2ccccc2)cc1	56
O=c1[nH]c2ccccc2nc1-c1ccccc1	-73*
COc1ccc(Cc2nc3ccc(C(=O)N4CCCC4)cc3o2)cc1	-155*
O=C(Nc1ccc(-c2nc3ncccc3o2)cc1)c1ccc([N+](=O)[O-])o1	100
CCCCS/C(N)=N/N=C/c1cc(C)ccc1O	-76*
Cc1c(C)c2ccc(OCC(=O)Nc3cccnc3)c(C)c2oc1=O	-137*
CSc1ccccc1OCc1cc(C(=O)N(C)Cc2ccc(C)o2)no1	-123*
CCOc1ccc(N=C(/C(C(=O)C(=O)N2CCOCC2)=C(\O)c2ccccc2)c2ccccc2)cc1	-151*
CCCn1cccc(C(=O)Nc2ccc(OC)cc2)c1=O	-82*
CCOc1ccc(N2C(=O)C(Cl)=C(Nc3ccccc3O)C2=O)cc1	-184*
CC(C)=CC(=O)Nc1nnc(C(C)C)s1	-119*
O=C1S/C(=C\c2ccc(N3CCOCC3)o2)C(=O)N1c1ccccc1	-96*
Cc1ccc(N=C/C(C(=O)C(F)(F)F)=C(\O)c2ccco2)cc1Cl	-184*
O=C(COC(=O)c1cc2ccccc2oc1=O)Nc1ccc(F)cc1F	-169*
Cc1ccc(NCCC(=O)c2cccs2)cc1Cl	-87*
CC1=CC(=C2C(=O)c3ccccc3C2=O)C=C(C)N1C	-132*
CC(C)c1nc2sc3c(NCc4ccco4)ncnc3c2c2c1COC(C)(C)C2	71
COC(=O)c1c(NC(=O)c2ccc([N+](=O)[O-])o2)sc2c1CCN(C(C)C)C2	105
CCn1c(CNc2ccc(OC)cc2)nnc1SCC(=O)N1CCCc2ccccc21	-70*
CC1CCc2sc(C(=O)NC(C)C3CCCO3)cc2C1 (configuration not stated)	-96*
COc1ccc(O)c(C(=O)c2cnn(-c3ccc(Cl)cc3)c2)c1	-75*
COc1cccc(Nc2nc3ccccc3n3nnnc23)c1	-65*
CC(C)(C)c1ccc(N=C2SCC(=O)N2Cc2cccs2)cc1	-72*
Cc1ccc(-c2nnc(-c3cccnc3)o2)cc1	-113*
SMILES	aSyn UTR act
c1ccc(OCCOc2ccccc2-c2nnco2)cc1	-64*
Cc1cc(-c2ccccc2)nc(N/N=C/c2ccccc2)n1	-110*
CNc1ncc(C(=O)c2ccc(F)cc2)s1	-112*
Cc1ccc(/C=C2/C(=O)ON=C2c2ccccc2)o1	-66*
CSc1nsc(SCC(=O)Nc2ccc(C(C)=O)cc2)n1	-262*
COc1ccc2[nH]cc(C(=O)CN3CCC(C)CC3)c2c1	-177*
CC(=O)Nc1cccc(C(=O)/C=C/c2cccs2)c1	-117*
CCc1ccc(C2CC(c3ccco3)=NN2S(C)(=O)=O)cc1 (configuration not stated)	-89*
CCNC(=S)Nc1ccc(OCc2nc3ccccc3s2)cc1	-90*
CCCN1CCN(CCCNC(=O)c2ccc3nc(N4CCC(C)CC4)sc3c2)CC1	-169*
COc1cc(OC)nc(NC(=S)NC(=O)c2ccccc2)n1	-69*
Cc1ccc(/C=C2\SC(=S)N(CC3CCCO3)C2=O)o1 (configuration not stated)	-68*
O=C(NCC1CCCO1)c1ccc(N2CCCCC2)nc1 (configuration not stated)	-83*
OCCOCCNc1ncnc2c1cnn2-c1ccc(Cl)cc1	-93*
CC1CCCCN1C(=O)C1CC(c2ccc(F)cc2)=NO1 (configuration not stated)	-89*
CN(c1ccccc1)c1nc(N)c([N+](=O)[O-])c(N2CCCC2)n1	-97*
Nc1nc(COc2ccccc2)cs1	-67*
CCNc1oc(COc2cccc(C)c2)nc1C#N	-95*
Fc1cccc2sc(N3CCCCC3)nc12	-116*
COc1ccc(OCc2cc(C(=O)NC(C)Cn3cncn3)no2)c(Cl)c1 (configuration not stated)	-62*
O=C(Nc1cccc(-c2nnc(-c3ccccc3)o2)c1)C1CCCCC1	-105*
C/C(=N\NC(=O)c1ccc(NS(=O)(=O)c2cccs2)cc1)c1ccccn1	71
O=[N+]([O-])c1ccc(Cc2nnc(-c3ccccc3Cl)o2)cc1	-172*
CCOc1ccc(OCc2cccc(C(=O)N3CCCCCC3)c2)cc1	76
NC(=S)NC(=O)/C=C/c1ccccc1	-111*
SMILES	aSyn UTR act
Cc1noc(/C=C/c2ccc(-c3ccccc3Cl)o2)c1[N+](=O)[O-]	-63*
Cc1ccc2cc(NC(=O)Cc3ccccc3)ccc2n1	-127*
CSc1cccc(NCc2ccc([N+](=O)[O-])cc2)c1	-63*
CC(C)(C)C(=O)NC(=S)Nc1ccccc1F	-72*
O=C(/C=C/c1cccs1)Nc1nncs1	-162*
Cn1c2ccccc2c2ncn(CCC3=CCCCC3)c(=O)c21	-158*
O=C(Nc1ccc(Cl)cn1)c1ccc2nccnc2c1	-112*
O=S(=O)(Cc1cc(-c2ccc(Cl)cc2)no1)c1ccccc1	-173*
CC(=O)N1CCc2cc(N=NC3=C(O)CC(C)(C)CC3=O)ccc21	-95*
COC(=O)c1sc(NC(=O)/C=C/c2ccccc2Cl)nc1C	-87*
Cc1csc(NC(=O)c2cccs2)n1	-112*
O=C(NC(=S)Nc1ccc(Br)cc1)C1CCCCC1	-68*
C=CCN(CC=C)S(=O)(=O)c1ccc2nc(NC(=O)C3CCCO3)sc2c1 (configuration not stated)	-89*
COCc1cc(C)nc(SCC(=O)Nc2ccc(C)c(C)c2)c1C#N	-136*
O=C(CSc1nc2ccccc2[nH]1)Nc1nc(-c2cccc(Br)c2)cs1	-85*
Cc1cc(NC(=O)c2ccc([N+](=O)[O-])cc2)no1	-130*
COc1cc(/C=N/NC(=O)CN2CCCCC2)ccc1OCc1ccc(Br)cc1	-154*
COc1ccc(NC(=S)c2ccccc2)cc1	-148*
O=c1c([N+](=O)[O-])c(N2CCOCC2)c2ccccc2n1Cc1ccccc1	46
C=CCOc1ccc2nc(NC(=O)OC)[nH]c2c1	66
Cc1cc(NC(=O)COc2cccc(Oc3ccccc3)c2)no1	-122*
O=C(COc1ccc2oc(-c3ccccc3)cc(=O)c2c1)NCc1ccco1	-127*
O=[N+]([O-])c1ccc(/C=N/Nc2nc3ccccc3o2)cc1	-186*
CCOc1ccc2nc(NC(=O)COC)sc2c1	-97*
CCOC(=O)c1cnc2ccc(Cl)cc2c1N1CCN(C)CC1	-97*
SMILES	aSyn UTR act
Fc1ccc(NC(=S)Nc2ccc3nccnc3c2)cc1	-91*
CCOC(=O)c1cccc(NC(=O)/C=C/c2ccc3c(c2)OCO3)c1	106
COc1ccccc1N1CCN(/N=C/c2ccc(C(=O)O)cc2)CC1	-128*
Brc1ccc(Cn2c(-c3cncs3)nc3ccccc32)cc1	-112*
Fc1cnc(N2CCc3ccccc32)nc1N1CCc2ccccc21	-82*
CC(C)c1ccc(OCc2nc(-c3ccccn3)no2)c(Br)c1	-67*
O=c1c(-c2ccccc2)c[nH]n1-c1cccc([N+](=O)[O-])c1	-87*

Assay outcomes as filed in PubChem.
